# Data: PubChem BioAssay (NCI)
# Compounds without any hit were thinned out: in the full panel of roughly 83,000, 20% have a hit.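 Negative percent growth values reflect cell death: -40 means 40% of the cells present at the start died, and -100 means all died.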 Active and inactive are the calls of the source. Rule for the calls: active = growth percent below 10; inactive = the rest.
# Test system: MDA-MB-468 breast
# Assay: NCI-60 one-dose screen, 48 h (100 = growth as untreated, 0 = no growth, -100 = all killed)
# Details: 10 µM unless noted
row,Structure (SMILES),growth
1,COc1ccc(CCN2C(=O)C(C)(C)SC2=S)cc1OC,105% (inactive)
2,O=C1OCC2=C1C(c1ccccc1)c1cc3c(cc1N2CCO)OCCO3 (centres undefined),-63.7% (active)
3,CN1C(=O)C(C2=NNC(c3ccccc3C(=O)O)C2)C(=O)N(C)C1=O (centres undefined),96.4% (inactive)
4,CC(=O)Oc1ccc(C2=Cc3ccc(OC(C)=O)cc3OC2C)cc1 (centres undefined),56.5% (inactive)
5,COc1c(N2CC3CCCNC3C2)c(F)cc2c(=O)c(C(=O)N/N=C/c3ccccc3)cn(C3CC3)c12 (centres undefined),83.7% (inactive)
6,C[C@H]1[C@H](C)CC[C@]2(C(=O)O)CC[C@]3(C)C(=CC[C@@H]4[C@@]5(C)C/C(=C/c6cccnc6)[C@H](O)C(C)(C)[C@@H]5CC[C@]43C)[C@H]12,5.39% [100 µM] (active)
7,O=C(O)COc1c(Cl)cc([N+](=O)[O-])cc1Cl,99.4% (inactive)
8,COc1ccc2c(c1)OC(N(C(C)=O)C(C)=O)=C(C#N)C2c1ccc(F)cc1 (centres undefined),-36.1% (active)
9,O=[N+]([O-])c1ccc([I+]c2ccccc2)cc1,-5.9% (active)
10,N#Cc1cnc2ccc(-c3cnc4n[nH]nc4c3)cc2c1N1CCc2cc(F)c(Cl)cc21,-13.9% (active)
11,O=[N+]([O-])c1cccc(N=Nc2ccc(O)cc2O)c1,69.6% (inactive)
12,Cn1cc(-c2nc(-c3c[nH]c4ccncc34)cs2)c2cc(F)ccc21,-72.8% (active)
13,O=C1C(=O)N(CCCCn2cc(-c3ccccc3)nn2)c2ccccc21,125% (inactive)
14,COc1ccc(N2CCN(C3=C(Cl)C(=O)C(C)=C(C)C3=O)CC2)cc1,74.1% (inactive)
15,CC1(C)CC[C@]2(C(=O)O)CC[C@]3(C)C(=CC[C@@H]4[C@@]5(C)Cc6c([nH]c7ccccc67)C(C)(C)[C@@H]5CC[C@]43C)[C@@H]2C1,53.4% (inactive)
16,CCCN(CCC)c1ccc(/C=C/c2ccc3cc(OCC)ccc3n2)cc1,74.1% (inactive)
17,CC(C)(C)n1cc(-c2ccnc(NCCCNS(=O)(=O)c3ccc(C(F)(F)F)cc3)c2)c(-c2cccc(F)c2)n1,98.6% (inactive)
18,CCCn1c(=O)c2c(nc(-c3cccc(OCCCCl)c3)n2C)n(CCC)c1=O,23.6% (inactive)
19,COc1cc(C(=O)/C=C/c2c(C)n([O-])c3ccc(C)cc3[n+]2=O)cc(OC)c1OC,30.3% (inactive)
20,Cc1nn(-c2ccccc2)c(-n2ccnc2)c1/C=N/Nc1nc(-c2ccc(F)cc2)cs1,27.3% (inactive)
21,CN[C@@H]1C[C@H]2O[C@@](C)([C@@H]1OC)n1c3ccccc3c3c4c(c5c6ccccc6n2c5c31)C(=O)N[C@H]4O,-56.3% (active)
22,COc1ccc2nc(-n3nc(C)cc3C)c(-n3nc(C)cc3C)nc2c1,103% (inactive)
23,CCOC(=O)C1=C(C)NC(SCc2nnc(-c3ccc(Cl)cc3)o2)=NC1c1ccc(Br)cc1 (centres undefined),58.2% (inactive)
24,CC(C)C/C=C/C=C/C(=O)N[C@@H](CC(N)=O)C(=O)N[C@@H]1C(=O)N[C@H](c2ccc(O)cc2)C(=O)N[C@H](CCCN)C(=O)N[C@H]([C@@H](C)O)C(=O)N[C@H](c2ccc(O)cc2)C(=O)N[C@H](c2ccc(O)cc2)C(=O)N[C@H]([C@H](C)O)C(=O)N[C@H](Cc2ccccc2)C(=O)N[C@H](CCCN)C(=O)N[C@H](c2ccc(O[C@H]3O[C@@H](CO)[C@@H](O)[C@@H](O)[C@H]3O[C@@H]3O[C@H](CO)[C@H](O)[C@H](O)[C@@H]3O)cc2)C(=O)N[C@H]([C@H](C)O)C(=O)N[C@H](c2ccc(O)cc2)C(=O)NCC(=O)N[C@H](CC(C)C)C(=O)N[C@H](C)C(=O)N[C@H](c2ccc(O)c(Cl)c2)C(=O)O[C@@H]1C(N)=O,66.7% (inactive)
25,COc1cc(C(=O)Nc2cc(O)c(C/C=C(\C)CCC=C(C)C)c(O)c2)cc2c1O[C@]1(C)CC[C@@H](O)C(C)(C)[C@H]1C2,3.89% (active)
26,COc1cc(C2C3=C(COC3=O)N(CCO)c3cc4c(cc32)OCCO4)cc(OC)c1OC (centres undefined),-64.5% (active)
27,CN(C[C@@H]1COCCO1)S(=O)(=O)Nc1ccc2ccc3ncc(-c4cnn(C)c4)cc3c(=O)c2c1,49.9% (inactive)
28,COc1cc(/C=C2\CCCC3=C2NC(N)=NC3c2cc(OC)c(OC)c(OC)c2)cc(OC)c1OC (centres undefined),-70.9% (active)
29,CCN(CC)c1ccc(/C=N/NC(=O)c2ccc(S(N)(=O)=O)cc2)cc1,1.85% (active)
